Data published in PubChem BioAssay (NCATS).
Several values for one entry are separate records, joined by “and”; a condition that tells them apart may be missing. Equal entries are not always repeated. Inconclusive results are not listed. Activity calls are given as the source filed them. Unless noted, the call rests on the fitted dose curve; in most records, active means well fitted curve in the direction sought with a large enough effect; inconclusive means small, poorly fitted or top-dose-only effect, or another doubt; inactive means no such curve, though single readings can be large; an effect the other way counts as inactive or inconclusive.

How the values were obtained:
[1] = molecular target: Glucocorticoid receptor (Homo sapiens) (UniProt P04150); assay: GR-GFP Redistribution (AID 450;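 active means compounds whose dose series gives a full or clear partial fitted curve of increased nuclear translocation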; further: potency means the concentration at half of the fitted maximal effect); conditions: U2OS GR-GFP nuclear translocation, laser cytometry, 2 h
[2] = molecular target: Glucocorticoid receptor (Homo sapiens) (UniProt P04150); assay: GR-EFC Redistribution (AID 451; calls by dose curve; further: potency means the concentration at half of the fitted maximal effect); conditions: CHO-K1 GR-EFC translocation, beta-gal luminescence, 2 h
Procedure, shortened: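 CHO-K1 cells stably expressing nuclear-localized β-gal enzyme acceptor and GR fused C-terminally to the enzyme donor fragment; ligand-driven nuclear translocation restores β-gal by complementation. Compounds titrated up to 46 uM final, 2 h at 37 °C; luminescence read.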

[3] = ZIKV-mCherry secondary qHTS for Zika virus inhibitors (AID 1347158); further: top concentration of the series differs between compounds
Procedure, shortened: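 After overnight seeding at 37 °C, Vero cells receive compound and then ZIKV-mCherry (MOI 1). Following 48-72 h infection, cells are fixed, counterstained with Hoechst, and imaged; percent infected cells is derived from an mCherry intensity cut-off of 450 RFU.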

[4] = Confirmatory screen NINDS Rhodamine qHTS for Zika virus inhibitors (AID 1347161); further: nearly all actives have a fitted effect of over 60% in size; further: potency means the concentration at half of the fitted maximal effect;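 on activity change, negative = inhibition: purified Zika NS2B-NS3 protease with linked NS2B cofactor domain and Rhodamine110 peptide substrate; plate controls were no-inhibitor control for no effect and no-enzyme control for full effect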
Procedure, shortened: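 Single-chain NS2B-NS3 protease, 25 nM, pH 8.0; compounds preincubated 15 min. Activity: Rhodamine110 release from 1.5 microM substrate over 15 min, room temperature, data fitted to 4-parameter Hill.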

[5] = test system: Zika virus NS2B-NS3 protease (linked); assay: 384 well plate NINDS AMC confirmatory qHTS for Zika virus inhibitors (AID 1347163); further: nearly all actives have a fitted effect of over 50% in size; further: potency means the concentration at half of the fitted maximal effect;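 on activity change, negative = inhibition: linked protease at 5 30 or 60 nM final depending on run; fluorescence of AMC released from Ac-VKTGKR-AMC peptide cleaved by the protease; top concentration of the series differs between compounds; 0% = no-inhibitor control and -100% = no-enzyme control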
Procedure, shortened: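 Linked protease 5/30/60 nM final; cpds up to 1 mM final, ~15 min preinc. Substrate Ac-VKTGKR-AMC 30 microM final. RT, dark, 25 min; FI ex 355/em 460; normalized to no-enzyme/no-inhibitor ctrls.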

[6] = Confirmatory screen GU Rhodamine qHTS for Zika virus inhibitors qHTS (AID 1347157); further: nearly all actives have a fitted effect of over 70% in size; further: potency means the concentration at half of the fitted maximal effect;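 on activity change, negative = inhibition: plate controls were no-inhibitor wells for no effect and no-enzyme wells for full effect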
Procedure, shortened: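 Unlinked NS2B/NS3, 25 nM; Rhod110 peptide, 1.5 microM; compounds, up to 114 microM. Reaction run 15 min at RT in 10 mM Tris-HCl pH 8.0, 0.01% Tween 20; kinetic fluorescence change fitted with a 4-parameter Hill model.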

[7] = Tertiary RLuc qRT-PCR qHTS assay for Zika virus inhibitors (AID 1347169); further: top concentration of the series differs between compounds; on the % scale 0 is the no-effect control and ±100 the full control effect; nearly all actives have a fitted effect of over 55% in size
Procedure, shortened: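 Vero cells (1,000 per well) plated overnight at 37 degrees C, treated with compound in DMSO, then infected with recombinant ZIKV-RLuc (Cambodian) at MOI 1-2 for 48-72 hrs. Live-cell Renilla luciferase substrate added; luminescence read after 1-1.5 hrs.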

[8] = test system: Zika virus NS2B-NS3 protease (linked construct); assay: 384 well plate NINDS Rhodamine confirmatory qHTS for Zika virus inhibitors (AID 1347164);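 further: fluorescence from protease cleavage of Ac-LKRR-rhodamine 110 substrate; nearly all actives have a fitted effect of over 65% in size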; further: potency means the concentration at half of the fitted maximal effect;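 on activity change, negative = inhibition: top concentration of the series differs between compounds; plate controls were no-inhibitor control for no effect and no-enzyme control for full effect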
Procedure, shortened: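 Linked protease at a final 5 nM, 30 nM or 60 nM was preincubated ~15 min with compounds, then given 10 microM Ac-LKRR-Rhodamine 110. Fluorescence (ex 485/em 538 nm) after 25 min in the dark at room temperature.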

[9] = qHTS Assay for Lipid Storage Modulators (AID 1519; calls by dose curve; on activity change, negative = inhibition: on the % scale 0 is the no-effect control and ±100 the full control effect); conditions: Drosophila S3 cells, BODIPY lipid droplet/cell ratio, laser cytometry, cells loaded with oleic acid; for activity change, negative = inhibition: at 57.5 µM (top of the series)
Procedure, shortened: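 Cells seeded at 5,000 per well were treated with compounds over a concentration series and loaded with oleic acid (400 uM, as added). Lipid droplet fluorescence (488 nm excitation, 500-530 nm channel) was read by laser-scanning cytometry and normalized to 20 uM Triacsin C.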

[10] = molecular target: DNA dC->dU-editing enzyme APOBEC-3G (Homo sapiens) (UniProt Q9HC16); assay: qHTS for inhibitors of Vif-A3G interactions: Validation (AID 588379); further: 0% is about no effect
Procedure, shortened: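 HeLa cells stably expressing Vif and A3G-eYFP, 700 cells/well, incubated overnight at 37 deg C, then exposed to compound overnight at 37 deg C. Inhibition of Vif-mediated degradation read as increased yellow fluorescence (Ex 488/Em 500-530) by laser-scanning cytometry.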

[11] = measured here: cell count channel max response
[12] = measured here: lipid channel max response

Chain of Glucocorticoid receptor (Homo sapiens) (P04150 whole entry, looked up, the tested form may be a part): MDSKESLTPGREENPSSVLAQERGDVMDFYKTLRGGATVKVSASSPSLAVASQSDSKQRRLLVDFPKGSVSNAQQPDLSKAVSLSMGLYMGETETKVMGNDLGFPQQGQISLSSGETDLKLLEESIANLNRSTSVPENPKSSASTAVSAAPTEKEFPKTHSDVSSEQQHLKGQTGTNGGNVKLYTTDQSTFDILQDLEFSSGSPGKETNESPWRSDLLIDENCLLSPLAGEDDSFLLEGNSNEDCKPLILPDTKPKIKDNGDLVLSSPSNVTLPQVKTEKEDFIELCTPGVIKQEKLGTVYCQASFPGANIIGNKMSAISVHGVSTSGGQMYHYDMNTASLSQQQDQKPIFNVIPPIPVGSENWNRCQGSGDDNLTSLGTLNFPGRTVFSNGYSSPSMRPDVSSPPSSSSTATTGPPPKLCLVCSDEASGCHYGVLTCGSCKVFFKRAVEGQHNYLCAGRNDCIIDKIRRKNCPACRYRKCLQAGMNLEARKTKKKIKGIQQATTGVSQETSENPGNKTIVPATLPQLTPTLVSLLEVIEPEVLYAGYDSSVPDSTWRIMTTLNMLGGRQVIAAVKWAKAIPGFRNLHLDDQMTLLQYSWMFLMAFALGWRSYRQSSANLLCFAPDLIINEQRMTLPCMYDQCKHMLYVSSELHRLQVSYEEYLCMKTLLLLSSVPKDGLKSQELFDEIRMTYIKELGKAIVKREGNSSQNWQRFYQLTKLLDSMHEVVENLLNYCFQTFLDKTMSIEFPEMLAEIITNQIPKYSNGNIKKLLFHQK
Chain of DNA dC->dU-editing enzyme APOBEC-3G (Homo sapiens) (Q9HC16 whole entry, looked up): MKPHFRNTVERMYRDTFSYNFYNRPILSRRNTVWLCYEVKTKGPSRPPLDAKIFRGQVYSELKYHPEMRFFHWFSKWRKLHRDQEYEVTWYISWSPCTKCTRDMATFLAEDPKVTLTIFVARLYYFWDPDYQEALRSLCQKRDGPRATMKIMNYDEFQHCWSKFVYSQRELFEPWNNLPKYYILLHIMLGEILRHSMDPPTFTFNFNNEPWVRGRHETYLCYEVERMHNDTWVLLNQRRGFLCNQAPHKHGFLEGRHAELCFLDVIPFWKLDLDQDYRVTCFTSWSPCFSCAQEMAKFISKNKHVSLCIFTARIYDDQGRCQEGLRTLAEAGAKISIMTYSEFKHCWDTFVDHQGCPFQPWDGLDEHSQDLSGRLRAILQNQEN

For O=C(O)c1c(Br)c(Br)c(Br)c(Br)c1C1c2ccc(O)cc2Oc2cc(O)ccc21, the Potency [1] was > 46 µM (inactive), the Potency [2] was > 9.22 µM (inactive) and the Potency [3] was “inactive”. For the same molecule, the Potency [4] was 0.891 µM (active) and the Potency [5] was 14.1 µM (active).

In the case of CC(C)c1nn2c(=O)cc(COC(=O)c3ccccc3NC(=O)c3cccc(Cl)c3)nc2s1, the Potency [6] is reported as “inactive”, the Potency [4] is reported as “inactive” and the Potency [7] is reported as “inactive”.

For N#C/C(=C\c1ccc(-c2cc(Cl)ccc2Cl)o1)C(=O)Nc1ccccc1C(=O)O, the Potency [6] was 3.16 µM (active), the Potency [4] was 6.31 µM (active) and the Potency [5] was 20 µM (active). For the same molecule, the Potency [7] was “inactive”.

In the case of O=C(Nc1ccccc1C(=O)OCc1cc(=O)n2c3c(sc2n1)CCCC3)c1ccc(Cl)cc1, the Potency [6] is reported as “inactive” and the Potency [7] is reported as “inactive”.

With CN(C)c1cc(CNCC(C)(C)C)c(O)c2c1C[C@H]1C[C@H]3[C@H](N(C)C)C(=O)C(C(N)=O)=C(O)[C@@]3(O)C(=O)C1=C2O the Potency [3] was “inactive”, the Potency [4] was “inactive” and the Potency [5] was 178 µM (active).

In the case of Cc1ccc(S(=O)(=O)Nc2cc(SCC(=O)O)c(O)c3ccccc23)cc1[N+](=O)[O-], the Potency [3] is reported as “inactive”, the Potency [5] is reported as 31.6 µM (active) and the activity change, negative = inhibition [8] is reported as -280% [at 100 µM] (inactive).

In the case of Cc1ccc(Nc2nnc(-c3ccc(C)c(S(=O)(=O)NCc4nc5ccccc5[nH]4)c3)c3ccccc23)cc1, the Potency [3] is reported as “inactive” and the Potency [5] is reported as “inactive”.

For CC(Oc1ccccc1)C(=O)Nc1ccc(C(=O)OCc2cc(=O)n3nc(C(C)C)sc3n2)cc1 (stereo unspecified), the Potency [6] was “inactive”, the Potency [4] was “inactive” and the Potency [7] was “inactive”.

In the case of O=C(Nc1ccc(C(=O)Nc2ccc(C(=O)Nc3ccc(S(=O)(=O)O)c4cc(S(=O)(=O)O)cc(S(=O)(=O)O)c34)cc2)cc1)Nc1ccc(C(=O)Nc2ccc(C(=O)Nc3ccc(S(=O)(=O)O)c4cc(S(=O)(=O)O)cc(S(=O)(=O)O)c34)cc2)cc1, the Potency [1] is reported as > 46 µM (inactive), the Potency [2] is reported as > 46 µM (inactive) and the activity change, negative = inhibition [9] is reported as 5.27% (inactive). The max response [9, 11] was -4.46%, the max response [9, 12] was 0.0462% and the Potency [10] was “inactive”. The Potency [6] was 2 µM (active), the Potency [4] was 2.24 µM (active) and 1.26 µM (active) and the Potency [5] was 39.8 µM (active). For the same molecule, the Potency [8] was 2.51 µM (active) and the Potency [7] was “inactive”.

For O=C1c2ccc(O)c(O)c2C(=O)c2c(O)ccc(O)c21, the activity change, negative = inhibition [9] was 6.47% (inactive), the max response [9, 11] was -10.7% and the max response [9, 12] was -3.59%. For the same molecule, the Potency [3] was “inactive”, the Potency [4] was 5.62 µM (active) and the Potency [5] was 31.6 µM (active).

For Nc1c(N=Nc2ccc([N+](=O)[O-])cc2)c(S(=O)(=O)O)cc2cc(S(=O)(=O)O)c(/C=C/c3ccccc3)c(O)c12, the Potency [6] was 3.16 µM (active), the Potency [4] was 2.82 µM (active) and the Potency [5] was 79.4 µM (active). For the same molecule, the Potency [8] was 14.1 µM (active).

In the case of O=C(Nc1ccc(C(=O)OCc2cc(=O)n3nc(C4CC4)sc3n2)cc1)c1ccc(F)cc1, the Potency [6] is reported as “inactive” and the Potency [7] is reported as “inactive”.

For CCOC(=O)c1ccccc1NC(=O)CSc1ccc(-c2sc(-c3ccccc3)nc2C)nn1, the Potency [6] was “inactive”, the Potency [4] was “inactive” and the Potency [7] was “inactive”.

In the case of CCOC(=O)c1ccc(CN(Cc2ccc(F)cc2)S(=O)(=O)c2ccc(F)c(C(=O)Nc3ccccc3C(F)(F)F)c2)cc1, the Potency [6] is reported as “inactive”, the Potency [4] is reported as “inactive” and the Potency [7] is reported as “inactive”.

For CC(C)CN1CC(CNC(=O)c2ccc(Oc3ccccc3)cc2)Oc2ccnc(-c3ccc(OCC(=O)O)cc3)c2C1=O (stereo unspecified), the Potency [3] was “inactive” and the Potency [8] was 28.2 µM (active).
